Measured values published in doi:10.1101/2023.07.10.548322.

Target: alpha-synuclein (aSyn) WT (human, UniProt P37840 1-140)
Experiment: RNA Bind-n-Seq
Conditions: ssRNA

Row | Sequence | binding signal
1 | GGGGGGAUUGGG | 57.4 enrichment score
2 | GAGUGGGUGGGA | 43.8 enrichment score
3 | UGGGGGAUGAGG | 46.4 enrichment score
4 | GGGGGGCUGAGG | 43.8 enrichment score
5 | CGUGGGAGGGGG | 43.8 enrichment score
6 | GGGUGGGCGGGG | 96 enrichment score
7 | UGGGUGGGUGGG | 46.4 enrichment score
8 | GGUGUGGGUGUG | 51.8 enrichment score
9 | GAGGUUGGCGGG | 43.8 enrichment score
10 | GAGGGGCUGGCG | 41.1 enrichment score
11 | GGGGUGAGGUGU | 41.1 enrichment score
12 | GGGCUGGGAGUG | 41.1 enrichment score
13 | AGGGGAGCUGGG | 41.1 enrichment score
14 | GGAGGUAGGGAG | 43.8 enrichment score
15 | GCGGGCAGGUGG | 43.8 enrichment score
16 | GUGUGGGGGCAG | 43.8 enrichment score
17 | AAGGGGCGGAGG | 54.6 enrichment score

Row | Sequence | binding signal
18 | GUGGGGGGGGCA | 43.8 enrichment score
19 | GGUGGAUGAGGG | 41.1 enrichment score
20 | GGAAUGGGGUGG | 43.8 enrichment score
21 | GGUUGGGAGCGG | 43.8 enrichment score
22 | GGGAGCGGGGGA | 46.4 enrichment score
23 | GCGGGAGGGCGG | 49.1 enrichment score
24 | AUGGGAGUGGGG | 43.8 enrichment score
25 | GGGGAGUGGAUG | 49.1 enrichment score
26 | GGAGGAAGGGGA | 41.1 enrichment score
27 | GGCGAAGGGAGG | 49.1 enrichment score
28 | UGGGUUUGGGGG | 46.4 enrichment score
29 | UGUGGGCGGGAG | 54.6 enrichment score
30 | GGGUGGGCGGAU | 43.8 enrichment score
31 | GUGGGGAGGAAG | 46.4 enrichment score
32 | UGGCGGGGUGGA | 46.4 enrichment score
33 | UAGGGGUUGUGG | 43.8 enrichment score
